CYP2C19 inhib: blockers of cytochrome P450 2C19 activity – biochemical, luminescence, ADME assay, primary screen. 96,000 tested, 21% active. inhibition, % at 5 µM. P33261. CYP2C19 Supersomes, luciferin-H EGE luminescence, 30 min;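 active = CYP2C19 inhibition above a set limit at 5 µM in the primary screen, cut at about 50% in these data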
CYP2C9 inhib: blockers of cytochrome P450 2C9 activity – biochemical, luminescence, ADME assay, primary screen; P11712; CYP2C9 Supersomes, luciferin-H conversion; inhibition, % at 5 µM; 96,000 tested, 20% active;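 active = blocking of liver enzyme CYP2C9 beyond about 50% at 5 µM, limit read from the data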
Target sequence (P11712 whole entry, looked up): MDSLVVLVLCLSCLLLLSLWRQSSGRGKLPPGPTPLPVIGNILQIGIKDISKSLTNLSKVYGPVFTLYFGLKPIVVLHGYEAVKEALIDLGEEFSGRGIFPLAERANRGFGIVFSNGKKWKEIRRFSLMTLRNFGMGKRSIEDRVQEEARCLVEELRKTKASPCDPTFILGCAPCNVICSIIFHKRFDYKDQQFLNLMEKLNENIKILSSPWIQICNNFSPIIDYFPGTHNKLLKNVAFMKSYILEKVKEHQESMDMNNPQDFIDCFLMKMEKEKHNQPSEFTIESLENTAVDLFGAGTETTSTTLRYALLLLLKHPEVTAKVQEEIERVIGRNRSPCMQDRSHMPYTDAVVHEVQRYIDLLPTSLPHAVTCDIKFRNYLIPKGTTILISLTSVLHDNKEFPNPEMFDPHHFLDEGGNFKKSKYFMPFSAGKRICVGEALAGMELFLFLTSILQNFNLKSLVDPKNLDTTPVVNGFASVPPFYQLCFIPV
CYP2C19 act: human CYP2C19 activators, primary screen, biochemical, luminescence; Cytochrome P450 2C19 (Homo sapiens), P33261; activation factor at 5 µM; 96,000 tested, under 10 active; recombinant CYP2C19, luciferin-H EGE luminescence; active compounds read high; 0 = fully inhibited enzyme, 1 = untreated enzyme;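 active = activation factor of at least 2 at 5 µM in the primary screen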
PostGolgi yeast: phenotypic screen on post-Golgi transport, primary screen; post-Golgi transport phenotypic cell assay; inhibition, % at 10 µM; 98,000 tested, 0.9% active;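 note: yeast cells grown in 1536-well plates; yeast grown about 18 h at 30C before absorbance read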
CYP2C9 act: human CYP2C9 activators, primary screen, biochemical, luminescence | Cytochrome P450 2C9 (Homo sapiens), P11712 | recombinant CYP2C9, luciferin-H conversion; active compounds read high; factor 1 = untreated enzyme, 0 = blocked | activation factor at 5 µM | 96,000 tested, 1.4% active | AID 1024, 2008;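 active = activation factor of 2 or more for CYP2C9 at a 5 µM dose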
PostGolgi ctrl: growth inhibition of yeast control strain, primary screen, counter-screen for post-Golgi transport modulator project. 98,000 tested, 5% active. AID 738, 2007. inhibition, % at 10 µM. efflux-deficient yeast background strain, growth absorbance A615, 16 h
Of the large screens only hits and unclear results are named; the others gave an inactive call. This is a sample that favours compounds with a hit; in the whole collection about 32% have one here. Cut-off read from the data, not from the text of the source, unless noted: active = inhibition above about 30%; inactive = the rest.

CCc1cc2c(=O)c(-c3cnn(-c4ccccc4)c3)coc2c(CN2CCOCC2)c1O	CYP2C9 inhib 74
CCCS(=O)(=O)N1CCN(c2ccccn2)CC1	CYP2C19 inhib 69.3
COc1ccc(OCC(=O)NC2CC(C)(C)NC(C)(C)C2)cc1	none
Cc1cc(C)n2nc(C(=O)Nc3ccc4c(c3)OCO4)cc2n1	none
O=S(=O)(c1ccccc1)c1nc(-c2ccco2)oc1N1CCOCC1	none
Clc1cccc(/C=N\Nc2nccs2)c1	none
COc1ccc(Cn2cc(F)c(=O)n(CCC(C)C)c2=O)cc1[N+](=O)[O-]	none
CCOC(=O)C1CCCN(C(=O)c2ccccc2SCCOC)C1 (centres undefined)	CYP2C19 inhib 61.3, CYP2C9 inhib 67.8
CCC(Oc1ccccc1)C(=O)N1CCN(C(=O)C(CC)Oc2ccccc2)CC1 (centres undefined)	CYP2C9 inhib 84
COc1ccccc1NC(=O)CN1CCN(C2c3ccccc3-c3ccccc32)CC1	CYP2C19 inhib 81, CYP2C9 inhib 96
CC1(C)CC(=O)C(C=NCC2CCCO2)=C(O)C1 (centres undefined)	none
CC(C)COn1c(=S)[nH]c2ccccc2c1=O	CYP2C19 inhib 59, PostGolgi ctrl 38
Nc1nonc1-n1nnc(C(=O)c2ccccc2)c1-c1ccccc1	CYP2C19 inhib 98, CYP2C9 inhib 91
Cc1cc(NC(=O)c2cc(-c3ccncc3)nc3c(C)cccc23)no1	CYP2C19 inhib 90, CYP2C9 inhib 97
CC(C)Oc1ccc(C2c3c(oc4ccccc4c3=O)C(=O)N2CCCN2CCOCC2)cc1 (centres undefined)	CYP2C9 inhib 51.3
COc1cccc(NC(=O)COc2ccc(N3CC(C(=O)NCC(C)C)CC3=O)cc2)c1 (centres undefined)	none
COC(=O)CSc1ncnc2c1sc1nc(N3CCOCC3)c3c(c12)CCCC3	none
CCOC(=O)C(NC(=O)CC)(Nc1cc(C)on1)C(F)(F)F (centres undefined)	none
Cc1cc(C)c(C(=O)CSc2nnc(-c3ccccc3Br)o2)cc1C	none
Cc1nc(CS(=O)c2ccc(Cl)cc2)cc(NCc2ccc(Cl)cc2Cl)n1 (centres undefined)	CYP2C19 inhib 91, CYP2C9 inhib 96, PostGolgi ctrl 35
Cc1nn(-c2ccccc2)c2sc(C(=O)N3CCc4ccccc4C3)cc12	PostGolgi ctrl 45
C/C(=C\C(=O)C(F)(F)F)Nc1ccc(C(F)(F)F)cc1	none
COc1cc(N2C(=O)c3ccccc3C2=O)c(Cl)cc1C(=O)OCC(=O)NCc1ccco1	none
CCOC(=O)c1ccc(NCc2nc3ccccc3n2C)cc1	none
Nc1cccc2c1C(=O)N(C(=O)c1cccc(S(=O)(=O)N3CCCCCC3)c1)C2=O	none
CCn1c(COc2cccc(C)c2C)nnc1SCC(=O)N1CCN(c2ccc(OC)cc2)CC1	none
CCOC(=O)C1CCN(C(=O)c2cn(C)c(=O)c3cc(OC)c(OC)cc23)CC1	none (no result: CYP2C19 inhib, CYP2C9 inhib, CYP2C19 act, CYP2C9 act)
CCCc1ccc(OCC(O)CN2CCN(c3ccccc3)CC2)cc1 (centres undefined)	CYP2C19 inhib 73, PostGolgi yeast 72, PostGolgi ctrl 85
C(=N\c1ncnc2sccc12)/NOCc1ccccc1	CYP2C19 inhib 84, CYP2C9 inhib 56, PostGolgi ctrl 66
Clc1ccc(CSc2nnc(CN3CCOCC3)n2-c2ccccc2)cc1Cl	CYP2C19 inhib 84, CYP2C9 inhib 62
CN1CCc2c(sc3c2C(=O)NC(c2cn(Cc4ccccc4)c4ccccc24)N3)C1 (centres undefined)	CYP2C19 inhib 69, CYP2C9 inhib 79
CC(C)C(=O)NCCc1nc2ccccc2n1CCCOc1ccc(Cl)cc1	CYP2C19 inhib 77.2, CYP2C9 inhib 77.1
O=C(c1ccc2c(c1)N(Cc1ccccc1)CCS2)N1CCCCC1	PostGolgi ctrl 43
Cc1ccc(Nc2nc(N)nc(CN3CCN(Cc4ccc5c(c4)OCO5)CC3)n2)c(C)c1	CYP2C19 inhib 51.5
CC(C)(C)c1cc(NC(=O)c2cc(F)c(F)c(F)c2F)no1	none
O=S(=O)(NCC1CCCO1)c1cccc2nsnc12 (centres undefined)	none
CNC(=O)/C(=C\c1ccc([N+](=O)[O-])cc1)NC(C)=O	none
CCN(CC)C(=O)c1ccc(CS(=O)(=O)c2ccc(OC)cc2)o1	none (no result: CYP2C19 inhib, CYP2C9 inhib, CYP2C19 act, CYP2C9 act)

High-throughput results (PubChem)
